# The list is not random: actives were taken first. Their share in the collection is about 19%.
# Giardia killer: Giardia lamblia killing; 0.15% of 340,000 active; activity change, % at 7.66 µM, hits read low; Giardia lamblia trophozoite viability; in the data active = activity change below about -80%; inconclusive = between about -30% and that limit;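 also: parasites exposed to compound for two days anaerobically before the ATP read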
#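 Giardia lamblia trophozoites (100 cells/well) were incubated with compounds for 48 h at 37 deg C under anaerobic conditions. Viability was read as ATP content by one-step luminescence after 15-30 min at room temperature.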
# DT40 TDP1 CPT: growth inhibition of DT40 Tdp1-/-;hTDP1 cells with camptothecin (screen for TDP1 inhibitors). AID 686979. 12% of 420,000 active. Potency, µM (series often up to 46.2 µM), without a hit: at the top dose activity change, negative = growth inhibition, actives largely listed as inhibitors. chicken DT40 Tdp1-/-;hTDP1 cells + 20 nM CPT, ATP luminescence, 48 h; also: potency is read from the fitted curve at half-maximal effect; nearly all actives have a fitted effect of over 55% in size
#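 Cell growth measured by CellTiter-Glo luminescence after a minimum 48 h, 37 C compound exposure with 20 nM CPT in Tdp1-knockout DT40 cells stably expressing hTDP1, seeded 400/well; qHTS titration format.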
# TDP1 cell noCPT: qHTS for Inhibitors of human tyrosyl-DNA phosphodiesterase 1 (TDP1): qHTS in cells in absence of CPT; AID 686978, 2013; Potency, µM (top dose mostly 46.2 µM), without a hit: at the top dose activity change, negative = growth inhibition, most hits filed as inhibitors; DT40 Tdp1-/- hTDP1 cells, no CPT, ATP luminescence, 48 h; 15% of 420,000 active; also: potency is read from the fitted curve at half-maximal effect; nearly all actives have a fitted effect of over 55% in size
#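 Readout: luminescence from CellTiter-Glo after 30 min in the dark at RT. Cells: DT40 Tdp1-/- with stable hTDP1, 400/well. Exposure: compounds alone, ≥48 hr, 37 °C.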
# ELG1 DNA repair: ELG1-dependent DNA repair inhibition; HEK293T ELG1-luciferase reporter, luminescence, 16 h; DNA damage induced by 5-fluorouridine; Potency, µM (titrated, usually from 46.1 µM), for the others: top-dose activity change, negative = inhibition, most hits filed as inhibitors; 2.3% of 330,000 active; also: potency is read from the fitted curve at half-maximal effect; nearly all actives have a fitted effect of over 55% in size
#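 Luminescence from the luciferase reporter, measured 30 min after ONE-Glo reagent at room temperature, was the read-out. Beforehand, 2,000 cells per well were exposed for 16 hr at 37 °C to 5-fluorouridine together with compound or vehicle.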
# TDP1 block: TDP1 (human) enzyme inhibition; AID 485290; recombinant TDP1, AlphaScreen DNA substrate cleavage; 0.28% of 350,000 active; Q9NUW8; Potency, µM (doses to about 130 µM), inactives show at the highest dose activity change, negative = inhibition, actives largely listed as inhibitors; also: potency is read from the fitted curve at half-maximal effect; nearly all actives have a fitted effect of over 40% in size
# Target sequence (Q9NUW8 whole entry, looked up): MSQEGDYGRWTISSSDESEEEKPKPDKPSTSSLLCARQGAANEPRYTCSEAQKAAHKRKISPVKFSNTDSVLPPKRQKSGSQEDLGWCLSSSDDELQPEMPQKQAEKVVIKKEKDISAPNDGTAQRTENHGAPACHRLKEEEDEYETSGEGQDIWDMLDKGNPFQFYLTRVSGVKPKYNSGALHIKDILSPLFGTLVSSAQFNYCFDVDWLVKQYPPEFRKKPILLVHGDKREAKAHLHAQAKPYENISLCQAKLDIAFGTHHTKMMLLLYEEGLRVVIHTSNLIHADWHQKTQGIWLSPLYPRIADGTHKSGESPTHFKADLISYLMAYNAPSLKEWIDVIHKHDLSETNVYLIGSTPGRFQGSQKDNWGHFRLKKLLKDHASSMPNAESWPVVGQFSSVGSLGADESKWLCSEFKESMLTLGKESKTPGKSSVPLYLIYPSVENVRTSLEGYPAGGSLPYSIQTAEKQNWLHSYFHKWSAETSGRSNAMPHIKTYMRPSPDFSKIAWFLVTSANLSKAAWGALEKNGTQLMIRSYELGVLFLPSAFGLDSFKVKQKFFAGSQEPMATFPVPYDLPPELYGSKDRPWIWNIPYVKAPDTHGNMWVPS
#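 Compounds were preincubated with Tdp1 (1 nM final) for 15 min at room temperature before substrate (15 nM final) started a 5 min reaction; beads (10 ug/ml final) were then added for 10 min before AlphaScreen detection.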
# IL-1B inflam inh: inhibitors of inflammasome signaling (IL-1 beta secretion). THP-1 LPS/ATP IL-1B secretion, AlphaLISA, 16 h; stronger effect = lower value. activity change, % at 57.5 µM. 4.7% of 360,000 active. AID 743279; in the data active = activity change below about -50%; inconclusive = mostly about -30% to -49%
#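 Secreted IL-1B measured by AlphaLISA bead assay after 16 h compound exposure of THP-1 cells; compounds (final up to 57.5 uM) added 1 h before LPS (250 ng/mL) and ATP (1.25 mM) stimulation; lower signal means less secretion.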
# Starred values were filed as active, the others as inactive; ? = inconclusive; nt = no result shown; [ ] = remark or other dose. Unless noted, calls follow the shape of the dose curve; as a rule, active = well fitted curve in the direction sought with a large enough effect; inconclusive = small, poorly fitted or top-dose-only effect, or another doubt; inactive = no such curve, though single readings can be large; an effect the other way counts as inactive or inconclusive. % is scaled to controls: 0 for no effect and ±100 for the full control effect.
SMILES,Giardia killer,DT40 TDP1 CPT,TDP1 cell noCPT,ELG1 DNA repair,TDP1 block,IL-1B inflam inh
CCc1ccc(-n2nc(C)c3c(C(=O)N4CCN(c5cccc(Cl)c5)CC4)cc(C)nc32)cc1,nt,?,20.6µM*,nt,3.2%,nt
Cc1ccc(CN2CCC(CNC(=O)Nc3cccc(C)c3C)C2)cc1 (centres undefined),nt,?,?,nt,7.0%,nt
CN(C)CCOc1nc(-c2ccccc2)nc2c1oc1ccccc12,-2.5,?,23.1µM*,-8.8%,3.1%,-99.1*
COc1ccc(-c2nc(-c3ccc(NC(=O)c4ccc(Br)o4)cc3)no2)cc1OC,-2.1,18.4µM*,6.51µM*,?,4.0%,-17.5
COc1ccccc1N1CCN(CC(=O)c2c(C)[nH]c3cc(C)ccc23)CC1,4.5,?,18.4µM*,?,5.2%,-9.4
COc1cc(C(CC(=O)Nc2cccc(C(C)=O)c2)N2Cc3ccccc3C2=O)cc(OC)c1OC (centres undefined),nt,?,?,nt,2.8%,nt
Cc1ccc(-c2noc(CCC(=O)N3CCN(c4cc(C)ccc4C)CC3)n2)cc1,5.1,-14.8%,-19.2%,10.3%,-3.7%[56.1 µM],0.4
COc1ccc(OC)c(/C=C/C(=O)OCC(=O)N2C(C)CCCC2C)c1 (centres undefined),23.3,?,10.3µM*,20.6µM*,-4.6%,-27.6
CC(=O)Nc1cc(C(=O)N2CCCC(C)C2)cc2ncn(CCc3ccccn3)c12 (centres undefined),nt,3.6%[9.04 µM],-19.0%,nt,nt,nt
O=C(NCc1ccncc1)c1ccc(OCc2ccccc2)cc1,5.3,20.6µM*,13µM*,nt,nt,-20.0
O=C(N/N=C/c1cc([N+](=O)[O-])ccc1O)c1ccc(COc2ccc3c(c2)CCC3)o1,-11.8,2.59µM*,3.26µM*,6.51µM*,?,119.1
COc1ccc(Cl)cc1C(Nc1cccnc1)c1ccc2cccnc2c1O (centres undefined),4.2,?,?,-11.4%,nt,-66.4*
Cc1ccc(S(=O)(=O)N2CCN(CCNC(=O)C(=O)Nc3ccc(F)cc3)CC2)cc1,-0.6,0.6%,?,7.0%,nt,-14.6
COC(=O)c1cc(CNC(=O)c2ccccn2)cc(NC(=O)c2ccccc2OC)c1,nt,-7.5%[9.04 µM],?,nt,nt,nt
CCOc1cc(C(=O)Nc2ccc(-c3nc4ccccc4s3)cc2Cl)cc(OCC)c1OCC,nt,?,23.1µM*,nt,6.4%,nt
Cc1ccc(S(=O)(=O)N2CCOCC2)cc1NC(=O)CSc1ccc(Cl)cc1,34.3,?,?,-5.0%,nt,-8.6
COc1cc(OC)cc(C(=O)Nc2ccccc2C(=O)NCc2cccnc2)c1,29.8,13.6%,?,?,8.1%[0.0935 µM],-15.1
Cc1cc(C)c2nccc(C)c2c1,nt,-11.8%,2.6%,nt,nt,nt
O=C(Nc1ccccc1Oc1cccnc1)C1CCCN(Cc2cccc(Cl)c2)C1 (centres undefined),-20.7,-29.5%,-16.3%,-9.9%,0.6%,-8.9
Cc1ccc(NC(=O)c2cc3ccccn3n2)cc1F,nt,?,?,nt,7.9%,nt
CCOC(=O)c1ccc(Nc2nn3c(=O)c4ccccc4nc3s2)cc1,nt,-5.0%,-4.6%,nt,-3.4%,nt
CCCNC(=O)Cn1nc(-c2ccc(OC)cc2)c2cnc3ccc(F)cc3c21,nt,-27.8%,-17.3%,nt,-0.6%,nt
OC(CN1CCCCC1)CN(c1ccccc1)c1ccccc1 (centres undefined),9.6,?,25.9µM*,-12.8%,5.1%,-18.6
CN1CCN(C(N)=NC(=O)c2ccccc2)CC1,-17.7,-3.7%,-11.6%,9.9%,2.4%,12.9
CON(C)C(=O)CCN(Cc1ccccc1)C(=O)OC(C)(C)C,-11.0,?,?,-0.5%,1.3%,-2.6
SMILES,Giardia killer,DT40 TDP1 CPT,TDP1 cell noCPT,ELG1 DNA repair,TDP1 block,IL-1B inflam inh
O=C(CNC(=O)c1ccc2c(c1)OCO2)N/N=C/c1cc(Br)ccc1O,0.8,8.2µM*,8.2µM*,-26.0%,-5.1%,115.3
NC(Cc1ccccc1)c1csc(NC(=O)Nc2ccccc2Oc2ccccc2)n1 (centres undefined),nt,-110.5%,20.6µM*,nt,nt,?
C=CCn1c(=NC(=O)c2cccc(N3C(=O)CCC3=O)c2)sc2cccc(OC)c21,22.1,23.1µM*,14.6µM*,?,0.0%,-98.6*
COc1ccc(OC)c(NC(=O)Cc2coc3ccc(C(C)C)cc23)c1,nt,?,?,nt,1.2%,nt
COC(=O)[C@]12CCCCC=C1N(Cc1ccccc1)C(=O)[C@H](CC(=O)NCCCCc1ccccc1)C2,nt,23.1µM*,?,nt,nt,-19.9
CC1C(=O)CC(c2ccc([N+](=O)[O-])cc2)NC1c1ccc([N+](=O)[O-])cc1 (centres undefined),-16.9,?,?,?,8.4%,-19.3
Cc1ccc(O)c(C(=O)c2cnc3c(c2)c(-c2ccc(F)cc2)c(C#N)c(=O)n3C)c1,11.7,18.4µM*,20.6µM*,?,7.7%,-28.0
COC/C=C/C1=CC2=CC(=O)C(C)(OC(=O)c3cnc4ccccc4n3)C(=O)C2=CN1CC1CC1 (centres undefined),-22.1,-21.5%,?,nt,12.8%[12.3 µM],2.8
CCCNC(=O)C(Cc1ccc(I)cc1)NC(=O)c1ccc2ccccc2n1 (centres undefined),0.0,?,20.6µM*,?,-1.9%,-0.5
CCNC(=O)N1C(CC(=O)OCC)C(=O)NC2CCCCC21 (centres undefined),-15.8,-2.8%,0.6%,2.2%,4.4%,3.3
COc1ccc(CNC(=O)c2cc3c(=O)n(C)c4ccccc4c3n2C)c(OC)c1,nt,?,?,nt,5.8%,nt
CC(C)(C)c1ccc(C(=O)O/N=C(\N)c2ccccc2)cc1,15.2,?,13µM*,?,nt,6.8
Cc1nn(C)cc1CNc1nc(C)c(-c2ccn(CC3COc4ccccc4O3)n2)s1 (centres undefined),nt,?,20.6µM*,nt,nt,nt
CN(C)S(=O)(=O)c1ccc(NC(=O)/C=C/c2ccccc2Cl)cc1,1.6,?,23.1µM*,-10.9%,1.4%,-27.2
Cc1cc(Cl)c(OCCCCNC(C)(C)C)c(Br)c1,nt,nt,nt,-21.0%,-5.3%,nt
CCOC(=O)c1c(C)c(C(=O)NCc2ccccc2OC)c(C)n1C,14.6,?,12.6µM*,-6.3%,6.9%,4.2
CCOC(=O)N1CCN(S(=O)(=O)c2cc(OCC(=O)NC3CCCCC3)c(C)cc2Cl)CC1,27.4,1.6%,3.6%,18.4µM*,6.0%,-25.2
COCC1CCCN(c2nc(CN3CCN(C(=O)c4ccco4)CC3)nc3ccccc23)C1 (centres undefined),nt,10.3%[9.04 µM],-18.6%,nt,nt,nt
